# Laboratory results from PubChem BioAssay (NCATS).
# Results filed as inconclusive are left out. Where a call stands in place of a potency, no number is given. The source made the active and inactive calls. Unless noted, calls follow the shape of the dose curve; as a rule, active = well fitted curve in the direction sought with a large enough effect; inconclusive = small, poorly fitted or top-dose-only effect, or another doubt; inactive = no such curve, though single readings can be large; an effect the other way counts as inactive or inconclusive.
# How the values were obtained:
# [1] = target: Metallo-beta-lactamase type 2 (Klebsiella pneumoniae) (UniProt C7C422); assay: qHTS to identify inhibitors of the New Delhi Metallo-beta-lactamase (NDM): assay validation screen against the NCATS LOPAC Collection (AID 1794843);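 also: nitrocefin turnover by NDM-1 measured as 485 nm absorbance at plateau; series mostly up to about 38 µM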
# Outline: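 NDM-1 at 2 nM final in 50 mM HEPES pH 7.0, 1 uM ZnSO4, 0.01% Tween20, preincubated with LOPAC compounds pinned in DMSO; 50 uM nitrocefin (stock) added. Hydrolysis read as absorbance at 485 nm in the plateau phase.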
# [2] = target: Glutathione peroxidase 1 (Homo sapiens) (UniProt P07203); assay: Primary qHTS Assay for Inhibitors of Recombinant Selenoprotein Glutathione Peroxidase 1 (GPX1) (AID 1845191); also: nearly all actives have a fitted effect of over 65% in size
# Outline: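 GR-coupled readout: NADPH consumption tracked by fluorescence, ex 340/em 450 nm, at t=0 and after 15 min at RT. Final mix 10 nM GPX1, 1 mM GSH, 0.5 mM CHP, 0.5 mM NADPH, 100 nM GR, 0.01% BSA, following 30 min enzyme–compound preincubation.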
# [3] = target: Phospholipid hydroperoxide glutathione peroxidase GPX4 (Homo sapiens) (UniProt P36969); assay: Primary qHTS Assay for Inhibitors of Recombinant Selenoprotein Glutathione Peroxidase 4 (GPX4) (AID 1845192); also: nearly all actives have a fitted effect of over 65% in size
# Outline: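 Steps: GPX4 plus compound, 30 min RT; add GR/GSH/NADPH master mix; start with cumene hydroperoxide; read 340/450 nm fluorescence at 0 and 15 min. Finals were 200 nM GPX4, 1 mM GSH, 0.5 mM CHP, 0.5 mM NADPH, 100 nM GR.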
# [4] = NCATS anti-infectives library activity on HEK293 viability as a counter-qHTS vs the C. elegans viability qHTS (AID 1745854);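 also: HEK293 cells exposed to compounds for 24 hr before the viability read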; also: potency is read from the fitted curve at half-maximal effect
# Outline: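 Counter-screen for cytotoxicity: HEK293, 24 hr, 37C, compounds up to 41.7 uM final (a dilution series, 1:5). Readout CellTiter-Glo luminescence, 10 min RT. Digitonin control, 83.3 uM final.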
# [5] = NCATS anti-infectives library activity on the primary C. elegans qHTS viability assay (AID 1745855; calls by dose curve; also: potency is read from the fitted curve at half-maximal effect); settings: C. elegans worm area imaging, day 7
# Outline: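 GFP read-out by 488 nm laser cytometry at day 0, 3 and 7, gated on object perimeter, area and peak intensity, scored viability of PE254-GFP-FLuc worms exposed to compound in S medium with bacterial capsules at 21 °C.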
# [6] = target: Nicotinamide N-methyltransferase (Homo sapiens) (UniProt P40261); assay: Confirmatory Screen for Target Class Profiling of Small Molecule Inhibitors of Methyltransferases (AID 1745852); settings: MTase-Glo luminescence, SAH detection, recombinant enzyme; measured here: NNMT max response; stronger effect = lower value
# [7] = target: Phenylethanolamine N-methyltransferase (Homo sapiens) (UniProt P11086); assay: as above; settings: MTase-Glo luminescence, SAH detection, recombinant enzyme; measured here: PNMT max response; stronger effect = lower value
# [8] = target: Luciferin 4-monooxygenase (Photinus pyralis) (UniProt P08659); assay: Primary firefly luciferase (FLuc) qHTS assay for identification of artifact compounds. (AID 1845220); settings: outcome: dose series up to 54.1 µM unless noted; also: series mostly up to about 54 µM; nearly all actives have a fitted effect of over 60% in size
# Outline: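 Titrated compounds were incubated 15 min at RT, protected from light, with luciferin and ATP at 10 uM; reaction started with 10 nM FLuc, luminescence imaged at 5 min, and concentration-response fitted by Hill equation.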
# [9] = Primary fluorescence-based thiol-reactive (MSTI) qHTS assay for identification of artifact compounds. (AID 1845221);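 also: series mostly up to about 54 µM; thiol-reactive compounds lower the probe fluorescence signal; nearly all actives have a fitted effect of over 65% in size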
# Outline: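 MSTI probe at 4 uM final in 2% DMSO/PBS pH 7.4; compounds, 1 h at room temperature in dark. Fluorescence Ex/Em 525/598 nm, normalised to Acetyl-MSTI and MSTI, fitted to 4-parameter Hill.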
# Chain of Phospholipid hydroperoxide glutathione peroxidase GPX4 (Homo sapiens) (P36969 whole entry, looked up): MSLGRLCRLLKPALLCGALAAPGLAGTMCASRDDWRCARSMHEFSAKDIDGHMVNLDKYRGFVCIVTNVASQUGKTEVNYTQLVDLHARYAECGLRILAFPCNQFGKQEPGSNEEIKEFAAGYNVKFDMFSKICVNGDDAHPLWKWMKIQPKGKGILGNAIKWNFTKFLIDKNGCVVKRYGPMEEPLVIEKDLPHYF
# Chain of Phenylethanolamine N-methyltransferase (Homo sapiens) (P11086 whole entry, looked up): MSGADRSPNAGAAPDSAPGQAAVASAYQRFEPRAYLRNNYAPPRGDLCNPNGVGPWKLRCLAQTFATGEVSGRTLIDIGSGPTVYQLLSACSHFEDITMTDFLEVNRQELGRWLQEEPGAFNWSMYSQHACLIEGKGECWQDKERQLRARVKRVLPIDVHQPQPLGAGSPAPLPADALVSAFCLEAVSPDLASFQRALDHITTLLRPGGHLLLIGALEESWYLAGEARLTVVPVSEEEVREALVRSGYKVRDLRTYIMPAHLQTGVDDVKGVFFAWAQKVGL
# Chain of Nicotinamide N-methyltransferase (Homo sapiens) (P40261 whole entry, looked up): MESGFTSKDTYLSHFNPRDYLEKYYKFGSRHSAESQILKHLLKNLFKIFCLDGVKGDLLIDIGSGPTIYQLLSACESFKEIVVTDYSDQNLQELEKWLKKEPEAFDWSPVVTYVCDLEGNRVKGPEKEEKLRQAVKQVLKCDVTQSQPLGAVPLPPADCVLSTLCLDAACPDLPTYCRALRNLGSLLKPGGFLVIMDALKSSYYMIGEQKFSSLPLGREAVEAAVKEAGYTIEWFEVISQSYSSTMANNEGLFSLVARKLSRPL
# Chain of Glutathione peroxidase 1 (Homo sapiens) (P07203 whole entry, looked up): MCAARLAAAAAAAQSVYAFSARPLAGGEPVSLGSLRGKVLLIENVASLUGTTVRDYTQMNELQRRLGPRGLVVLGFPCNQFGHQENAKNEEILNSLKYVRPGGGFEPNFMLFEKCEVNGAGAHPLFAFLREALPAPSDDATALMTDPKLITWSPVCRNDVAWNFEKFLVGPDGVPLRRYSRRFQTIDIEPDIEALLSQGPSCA
# Chain of Metallo-beta-lactamase type 2 (Klebsiella pneumoniae) (C7C422 whole entry, looked up): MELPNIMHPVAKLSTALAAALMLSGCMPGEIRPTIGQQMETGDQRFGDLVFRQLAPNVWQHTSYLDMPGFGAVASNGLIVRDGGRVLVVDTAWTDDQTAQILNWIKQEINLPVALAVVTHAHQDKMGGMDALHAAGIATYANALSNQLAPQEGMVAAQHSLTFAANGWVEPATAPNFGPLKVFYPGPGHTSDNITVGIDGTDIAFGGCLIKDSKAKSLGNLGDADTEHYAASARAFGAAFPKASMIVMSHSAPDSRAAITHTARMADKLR
compound,measurement,setting,value
CCCN(CCC)C1CCc2ccc(O)cc2C1 (stereo not given),outcome,[1],inactive
same,Potency,[2],inactive
same,Potency,[3],inactive
CC1=C(O)C(=O)C=C2C1=CC=C1[C@@]2(C)CC[C@@]2(C)[C@@H]3C[C@](C)(C(=O)O)CC[C@]3(C)CC[C@]12C,Potency,[4],7.94 µM (active)
same,Potency,[5],4.59 µM (active)
same,Potency,[2],inactive
C[N+]1(C)C2CCC1CC(OC(=O)C(CO)c1ccccc1)C2 (stereo not given),outcome,[1],inactive
same,Potency,[2],inactive
same,Potency,[3],inactive
O=S(=O)(CC1CS1)c1ccc(Oc2ccccc2)cc1 (stereo not given),Potency,[4],inactive
same,Potency,[2],inactive
same,Potency,[3],inactive
NC1CC1c1ccccc1 (stereo not given),activity,[6],-6.32%
same,activity,[7],-14.4%
same,outcome,[1],inactive
same,Potency,[2],inactive
same,Potency,[3],inactive
CC(C)Oc1cccnc1N(C)C1CCN(Cc2ccccc2)CC1,outcome,[1],inactive
same,Potency,[2],inactive
same,Potency,[3],inactive
NCc1cc(=O)[nH]o1,outcome,[1],inactive
same,Potency,[2],inactive
same,Potency,[3],inactive
CCNC(=O)C[C@@H]1N=C(c2ccc(Cl)cc2)c2cc(OC)ccc2-n2c(C)nnc21,Potency,[4],inactive
same,Potency,[2],inactive
same,Potency,[3],inactive
same,outcome,[8],inactive
same,Potency,[9],inactive
NC1CCc2cc(O)c(O)cc2C1 (stereo not given),activity,[6],-14.5%
same,activity,[7],-22.8%
same,outcome,[1],inactive
same,Potency,[2],inactive
same,Potency,[3],inactive
COc1ccc2c(c[n+](C)c3c4cc5c(cc4ccc23)OCO5)c1OC,outcome,[1],inactive
same,Potency,[2],inactive
same,Potency,[3],inactive
Oc1ccc2c3c1O[C@H]1c4[nH]c5c(c4C[C@@]4(O)[C@@H](C2)N(CC2CC2)CC[C@]314)C[C@@]1(O)[C@H]2Cc3ccc(O)c4c3[C@@]1(CCN2CC1CC1)[C@H]5O4,outcome,[1],inactive
same,Potency,[2],inactive
same,Potency,[3],inactive
CS(=N)(=O)CC[C@H](N)C(=O)O (stereo not given in full),outcome,[1],inactive
same,Potency,[2],inactive
same,Potency,[3],inactive
Cc1[nH]nc2ccc(-c3cncc(OC[C@@H](N)Cc4c[nH]c5ccccc45)c3)cc12,activity,[6],-70.5%
same,activity,[7],-56.5%
same,Potency,[2],inactive
same,Potency,[3],inactive
same,outcome,[8],inactive
same,Potency,[9],inactive
C[C@@H](N)Cc1cnc[nH]1,activity,[6],-6.87%
same,activity,[7],-2.06%
same,outcome,[1],inactive
same,Potency,[2],inactive
same,Potency,[3],inactive
CCCN(CCC)[C@@H]1CCc2ccc(O)cc2C1,activity,[6],-6.47%
same,activity,[7],6.74%
same,outcome,[1],inactive
same,Potency,[2],inactive
same,Potency,[3],inactive
Cc1nccc2c1[nH]c1ccccc12,outcome,[1],inactive
same,Potency,[2],inactive
Cn1cnc(CCN)c1,activity,[6],-8.03%
same,activity,[7],3.1%
same,outcome,[1],inactive
same,Potency,[2],inactive
same,Potency,[3],inactive
O=C1C=CC[C@@H]2[C@H]3CCCN4CCC[C@@H](CN12)[C@@H]34,Potency,[4],inactive
same,Potency,[2],inactive
same,Potency,[3],inactive
same,outcome,[8],inactive
same,Potency,[9],inactive
